Hit rate of the full screen: of about 68,000 compounds, about 2,700 (4%) showed an effect of 50% or more. This is one part of a sample in which strong results are shown more often than they occur.
system: Plasmodium berghei; test: Screen against P. berghei liver stage (PbLuc), transformed with Luciferase, at 2uM; type: functional, HepG2; conditions: tested at 2 uM

| SMILES | INHIBITION |
| --- | --- |
| Cc1cc(C(F)(F)F)c2c(=O)n(Cc3cc(C)on3)n(C)c2n1 | 1.36% |
| CCOc1ccccc1NC(C)C(=O)N(C)Cc1cccc(F)c1 (centres undefined) | 4.8% |
| O=C([C@H]1COC[C@H]2CN(c3ccncn3)C[C@H]21)N1CCCC1 | 53.55% |
| CNC(=O)NC(=O)CSC(C)c1ccccc1F (centres undefined) | 20.74% |
| CCN(CC)CCNC(=O)C(C)OCC(F)(F)F (centres undefined) | -55.73% |
| CC(C)c1nc(C2CCCN(C(=O)CCn3ccccc3=O)C2)no1 (centres undefined) | 29.59% |
| CS(=O)(=O)c1cccc(C(=O)NCc2nc3cc(F)ccc3[nH]2)c1 | 30.57% |
| COCCNC(=O)c1nnc2ccc(N3CCOCC3)cc2n1 | 26.54% |
| O=C(c1cc[nH]n1)N1CCc2ncnc(N3CCSCC3)c2CC1 | 24.55% |
| Fc1ccc(C2CN(CCc3ccncc3)CCO2)cc1 (centres undefined) | 13.26% |
| CN(Cc1cccnc1)CC1CN(C(=O)C2CC2)Cc2nccn2C1 (centres undefined) | 6.8% |
| COc1ccccc1CCc1nc(CC2CCN(C)CC2)no1 | 34.46% |
| CCc1nc(C2CCCN(C(=O)c3ccc(O)nc3)C2)no1 (centres undefined) | 9.82% |
| O=C(COc1cc(Cl)cc(Cl)c1)NCc1nncn1C1CC1 | -13.8% |
| O=C1CC(NS(=O)(=O)c2ccc3ccccc3c2)CN1 (centres undefined) | 2.11% |
| COCCC(=O)N1CCCC(CCC(=O)Nc2ccc(Cl)cc2)C1 (centres undefined) | -0.62% |
| CCn1ccnc1CN1CCN(CCOc2ccc(C#N)cc2)CC1 | -12.75% |
| CCCN(CC(=O)N(C)C)C(=O)c1ccc(-c2nc(C)cs2)cc1 | -0.15% |
| CC(C1CC1)N(CC(=O)NC(=O)NC1CC1)C1CC1 (centres undefined) | 31.39% |
| COCCNC(=O)N1CCN(C(C)C(=O)NC(C)C)CC1 (centres undefined) | 21.22% |
| COc1ccc(CNCCn2c(C)nc3ccccc32)cc1O | -92.51% |
| CCc1ccc(C2NCCc3cc4c(cc32)OCCO4)cc1 (centres undefined) | -5.98% |

| SMILES | INHIBITION |
| --- | --- |
| COc1ccc(-c2cc3nn(CC(N)=O)c(=O)n3c(C)n2)cc1 | 52.74% |
| Cn1cc(N2CCN(c3ccc(C#N)cc3F)CC2=O)cn1 | 53.98% |
| CC(C)(C)n1cc(CNc2ccc(CNS(C)(=O)=O)cc2)cn1 | 38.49% |
| CC(C)(C)c1ccc2c(c1)CCN2C(=O)c1ccc(=O)[nH]n1 | -6.69% |
| CC(C)CN1CCC(C(=O)Nc2cc(C(F)(F)F)c[nH]c2=O)CC1 | -68.89% |
| CN(C)CC(=O)N1CC[C@H]2OCC[C@@]2(COCC2CC2)C1 | 11.87% |
| Cc1cc(C(N)=O)nc(C2(C)CCCN2Cc2cnn(C)c2C)n1 (centres undefined) | 40.31% |
| CNc1cccc(C2CCCN(C(=O)c3ccn(C)n3)C2)n1 (centres undefined) | 15.64% |
| CCc1nc(-c2ccc(NC(=O)N3CCOCC3)cc2)no1 | -52.23% |
| CN(C)[C@@H]1CN(C(=O)Cc2ccsc2)[C@@H]2CCCO[C@H]12 | 16.63% |
| CCCN1C[C@@H]2CC[C@H]1CN(Cc1cccc(O)c1)C2 | -1.63% |
| Cn1cc(CN2CCCC(CCc3ccc(F)cc3)C2)cn1 (centres undefined) | 2.3% |
| Cn1cc(CN2CCOC(c3cccc(-c4cccc(F)c4)n3)C2)cn1 (centres undefined) | 53.16% |
| COC(=O)CCCNC(=O)Nc1ccccc1OC | -3.99% |
| COc1cccc(CNC(=O)CN2CCCC(Cn3cncn3)C2)c1 (centres undefined) | -0.76% |
| O=C1CN(C(=O)c2cc3ccc(Br)cc3[nH]2)CCN1 | 57% |
| COCC(=O)N1CC[C@H]2C[C@@H](c3nnc(C4CC4)o3)O[C@@H]2C1 | 6.55% |
| C[C@@H]1CN(S(=O)(=O)N2CCCCCC2)C[C@@]1(O)C1CCC1 | 6.68% |
| O=C(CCN1CCCCC1)N1CCC(Cc2ccc(CO)cc2)C1 (centres undefined) | 50.61% |
| Cn1nccc1CCC(=O)N1CCCC(Cc2cccnc2)C1 (centres undefined) | -24.85% |
| O=C(COCCOc1ccccc1)NC1CCN(c2ccccn2)CC1 | 21.79% |
| N[C@@H]1c2ccccc2C2(CCN(c3ncccc3C(F)(F)F)CC2)[C@H]1O | -7.99% |

| SMILES | INHIBITION |
| --- | --- |
| COc1ccc(OCc2cc(C(=O)N3C[C@@H](C)O[C@@H](C)C3)n[nH]2)c(Cl)c1 | 21.29% |
| CN1CCOC(CNCc2csc(C3CCCCC3)n2)C1 (centres undefined) | 16.84% |
| O=C(Nc1cccc(C2SCCS2)c1)C1CCCN1c1nccs1 (centres undefined) | -7.88% |
| CC1CN(CC(=O)NCc2ccc(F)cc2)CCN1c1nccs1 (centres undefined) | -4.29% |
| O=C(NCCOc1ccc(Cl)cn1)Nc1ccccn1 | -65.52% |
| Cc1ccc(-n2ccnc2)c(C(=O)NCCOCC(F)(F)F)c1 | 16.98% |
| CCS(=O)(=O)CCN(CC1CCCO1)C1CCCC1 (centres undefined) | -19.27% |
| CN(Cc1c(F)cccc1Cl)C(=O)Cn1cnc(C#N)n1 | -6.73% |
| O=C(c1nc(Cc2c[nH]c3ccccc23)no1)N1CCCC1 | 70.87% |
| COCCc1noc(CN2CCCC(Cn3nc(C)nc3C)C2)n1 (centres undefined) | 30.91% |
| CS(=O)(=O)N1CC(c2ncn3ccccc23)C1 | 51.36% |
| O=C(Cn1cc(C(=O)O)ccc1=O)NCc1ccc(F)cc1Cl | 9.27% |
| CC(C)COC(C)C(=O)NCCNC(=O)C(C)C (centres undefined) | 31.96% |
| CN(C)c1cc(CNC(=O)CC2CCCCC2)ccn1 | 55.33% |
| CC(c1cccc(O)c1)N(C)S(=O)(=O)c1cccnc1 (centres undefined) | -18.09% |
| CCc1nnc2n1CCN(CC(=O)Nc1cc(C)nn1C)C2 | 12.81% |
| O=C(CCC(=O)N1CCC(c2noc3cc(F)ccc23)CC1)NC1CC1 | 11.87% |
| O=C(CCN1CCCC1=O)Nc1cnn(-c2ccccc2Cl)c1 | 25.35% |
| Cc1cc(C(=O)N2CCc3c(ncnc3N3CCOCC3)C2)[nH]n1 | -0.79% |
| CO[C@H]1CCN(Cc2cnn(C)c2)[C@@H]2CN(Cc3cccnc3)C[C@H]12 | 39.06% |
| O=C(CSc1ccc(F)cc1F)NS(=O)(=O)c1ccc2c(c1)OCCO2 | 27.47% |
| CN1CCN(C(=O)c2cnsn2)c2ccc(F)cc21 | 36.24% |

| SMILES | INHIBITION |
| --- | --- |
| CCn1cc(-c2cc(C(F)F)n3nc(CCC(=O)O)nc3n2)cn1 | 61.61% |
| CO[C@@H]1CCN(Cc2cnn(C)c2)[C@@H]2CN(Cc3cccnc3)C[C@@H]21 | 51.05% |
| Cn1cc(CN2C[C@H]3CCN(C(=O)c4cscn4)C[C@H]3C2)cn1 | 34.24% |
| Cc1nnc(N2CCOC(C)(C(=O)NC3CCCC3)C2)c2ccccc12 (centres undefined) | 51.88% |
| CCC(=O)CNC(=O)CCn1nc2ccccn2c1=O | -12.95% |
| Cc1csc(N2CCN(C(=O)CCc3nccs3)CC2)n1 | -18.67% |
| CCn1cc(C(=O)N(C)Cc2c(F)cccc2Cl)cn1 | 53.13% |
| CC1CN(C(=O)Nc2cc(C(F)(F)F)c[nH]c2=O)CCO1 (centres undefined) | 28.39% |
| COCC(=O)N1CC[C@H]2C[C@H](c3nnc(C4CC4)o3)O[C@@H]2C1 | 50.61% |
| CC(=O)NC1CCCN(Cc2ccc(OCc3ccccn3)cc2)C1 (centres undefined) | 57.92% |
| CCc1nc(C2CCCN2C(=O)CCCn2cncn2)no1 (centres undefined) | 37.31% |
| O=C(CCCc1nnc(-c2ccccc2)o1)N1CCN(CCO)CC1 | 36.65% |
| O=C(C1CC(=O)N(c2ccccc2)C1)N1CCC2(CC1)OCCO2 (centres undefined) | 28.17% |
| CN1CCCN(C(=O)c2cc(CN(C)CCc3ccccc3)on2)CC1 | 5.28% |
| Cn1cc(C(=O)NC2CCCC2)c(-c2cccnc2)n1 | -18.81% |
| CCC1(CO)CCN(C(=O)c2cc(COc3ccccc3F)[nH]n2)CC1 | -64.06% |
| O=C(c1cccc(S(=O)(=O)NCCc2nccs2)c1)N1CCOCC1 | 3.58% |
| O=C(c1ccsc1)N1C[C@H]2CN(Cc3cccnc3)C(=O)[C@H]2C1 | 18.91% |
| O=C1CCCCCN1Cc1ncnn1Cc1c(F)cccc1Cl | 29.98% |
| CCc1nc(N)nc(N2CCCC3(CCN(C)CC3)CC2)c1C | -17.39% |
| Cn1cc(C[C@H]2[C@H](O)CCN2Cc2ccncc2)cn1 | 20.41% |
| CC(C)C(=O)N1CCCC12CCCN(C(=O)c1ccno1)C2 (centres undefined) | 8.34% |

| SMILES | INHIBITION |
| --- | --- |
| Cc1[nH]ncc1C(=O)N(CC(C)C)CC(O)c1ccc(F)cc1 (centres undefined) | 25.65% |
| CCCN(CCO)C(=O)C1CCC(=O)N(Cc2ccc(Cl)cc2)C1 (centres undefined) | -49.57% |
| CN(CCc1ccccc1)Cc1cc(C(=O)N2CCSCC2)no1 | 72.05% |
| COCCNC(=O)c1cc(C2CC2)nc2onc(C3CCNC3)c12 (centres undefined) | 5.75% |
| CN(C)S(=O)(=O)N1CCC(C(O)c2ccc(Cl)cc2)CC1 (centres undefined) | 24.36% |
| CCC1=NC(SCC(=O)c2ccc(C)cc2)c2cc(CC)sc2N1 (centres undefined) | 33.58% |
| O=C(c1ccco1)N1CCOCC2(C1)CN(c1ccccc1)C(=O)CO2 (centres undefined) | 16.48% |
| CC(=O)N1CCN(c2ccc3ccc(C(=O)NC4CCCC4)cn23)CC1 | -7.41% |
| Cn1nc(Br)c2c(NCCCS(N)(=O)=O)ncnc21 | -5.61% |
| O=C(NCc1cncc2c1CCN(C1CCOCC1)C2)c1ccno1 | 36.06% |
| COCC1CN(Cc2cccnc2)Cc2nnn(CC3CC3)c21 (centres undefined) | -94.44% |
| O=C(CCc1cc(F)ccc1F)NS(=O)(=O)c1ccc2c(c1)OCCO2 | 66.28% |
| N#Cc1cccc(NC(=O)N(CC(F)F)C2CC2)c1 | -73.45% |
| CC(=O)N1CCN(C(=O)Cc2cnc(-c3c(Cl)cccc3Cl)s2)CC1 | 25.61% |
| CCN1Cc2ccccc2CC2(CCN(C(=O)N(C)C)CC2)C1=O | 14.94% |
| Cc1nc2ccccc2n1CCNCc1cccc(O)c1 | 54.47% |
| COc1cc(NC(=O)c2cc(C)sc2C)c(C(=O)N(C)C)cc1OC | 58.24% |
| CCC(CO)(CO)NC(=O)C1CCC(=O)N(CCc2ccccc2)C1 (centres undefined) | -19.02% |
| CC(c1cccc(O)c1)N(C)S(N)(=O)=O (centres undefined) | -21.47% |
| COC(=O)C(C)Sc1nnnn1C1CCOCC1 (centres undefined) | -53.55% |
| Cc1ccc(-n2ccnc2)c(C(=O)NCCOCC2CCCO2)c1 (centres undefined) | 51.4% |
